The values that follow come from PubChem BioAssay (Tox21).

Molecules are shown by their SMILES. Records with an inconclusive call do not appear. A call without a number means that no potency is given here. Calls of active or inactive are those of the source. Unless noted, calls follow the shape of the dose curve; as a rule, active = well fitted cell-killing curve with a large enough effect in the repeat runs; inconclusive = weak or mixed curves, or effect the other way; inactive = no such curve, though single readings can be large or run the other way.

Sequence of Peroxisome proliferator-activated receptor gamma (Homo sapiens) (P37231 whole entry, looked up): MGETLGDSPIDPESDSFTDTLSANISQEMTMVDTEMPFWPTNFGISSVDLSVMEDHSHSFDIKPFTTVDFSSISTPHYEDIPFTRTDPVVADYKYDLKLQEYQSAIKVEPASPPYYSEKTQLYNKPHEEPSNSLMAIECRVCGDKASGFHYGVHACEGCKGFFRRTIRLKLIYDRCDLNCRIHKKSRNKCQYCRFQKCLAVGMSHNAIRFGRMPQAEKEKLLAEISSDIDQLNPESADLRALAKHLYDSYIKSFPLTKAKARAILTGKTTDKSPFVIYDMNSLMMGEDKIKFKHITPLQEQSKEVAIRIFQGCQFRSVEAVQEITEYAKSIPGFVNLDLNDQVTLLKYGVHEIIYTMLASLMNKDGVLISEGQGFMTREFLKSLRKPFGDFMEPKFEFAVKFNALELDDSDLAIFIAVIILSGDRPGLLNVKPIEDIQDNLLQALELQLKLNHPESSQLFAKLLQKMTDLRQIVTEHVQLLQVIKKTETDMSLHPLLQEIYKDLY

One experiment has as its target Peroxisome proliferator-activated receptor gamma (Homo sapiens) (UniProt P37231). Put plainly: qHTS assay to identify small molecule agonists of the peroxisome proliferator-activated receptor gamma (PPARg) signaling pathway (AID 743094; active = well fitted activation curve with a large enough effect in the signal ratio in the repeat runs, not every such curve was filed as active; the % refers to the signal ratio). Particulars: HEK293H PPARg-UAS-bla, beta-lactamase FRET ratio, 17 h; series mostly up to 57 µM; activation: at the top concentration. In short, it runs like this:
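Cells from the PPARg UAS-bla HEK293H line are plated and incubated 5 h at 37C. Compounds in DMSO are pinned in and left 17 h at 37C. LiveBLAzer B/G substrate is then added for 1 h at room temperature before fluorescence is measured.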
On to `O=[N+]([O-])c1ccc([As](=O)(O)O)cc1`, for which the result was inactive.

As to `CC(C)OC(=O)Nc1cccc(Cl)c1`, the outcome was inactive.

On to `CN(N=O)c1ccccc1`, for which the outcome was inactive.

For `CC(Oc1ccc(Cl)cc1Cl)C(=O)O` (stereo not given), the result was inactive.

Take `CN(C)[C@@H]1C(=O)C(C(N)=O)=C(O)[C@@]2(O)C(=O)C3=C(O)c4c(O)cccc4[C@@](C)(O)[C@H]3C[C@@H]12`: the “activation” value was 0.768% [at 26.2 µM] (inactive).

For the compound `COC(=O)NS(=O)(=O)c1ccc(N)cc1`, the result was inactive.

In the case of `Nc1ccc(Br)cc1`, the “activation” value is -8.81% (inactive).

Take `CN(C)CCO`: the outcome was inactive.

`ClCCBr`: the outcome was inactive.

In the case of `CCC[N+](=O)[O-]`, the outcome was inactive.

Regarding `COP(N)(=O)SC` (stereo not given), the outcome was inactive.

The target is the same in the next experiment. Put plainly: qHTS assay to identify small molecule antagonists of the peroxisome proliferator-activated receptor gamma (PPARg) signaling pathway (AID 743191; calls by dose curve; also: nearly all actives have a fitted effect of over 30% in size). The conditions noted are these: HEK293H PPARg-UAS-bla, beta-lactamase ratio, antagonist, 17 h; series mostly up to 62.6 µM; ratio activity, negative = inhibition: at the top concentration. In short, it runs like this:
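Beta-lactamase reporter under UAS control in HEK293H PPARg-bla cells; compound treatment 17 h at 37C. Read-out: fluorescence intensity after 1 h room-temperature incubation with LiveBLAzer B/G FRET substrate.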
(In general: In qHTS, concentration-response curves come from the screen itself.)
Take `CC(C)OC(=O)Nc1ccccc1`: the Potency result is “inactive”.

Regarding `CC(=O)C=C(C)C`, the Potency entry was “inactive”.

Take `CCCCCCCCCl`: the Potency entry was “inactive”.

For the compound `CN(C)N=O`, the “ratio activity, negative = inhibition” value was 8.82% (inactive).

Take `CC(C)C1(C)N=C(c2nc3ccccc3cc2C(=O)O)NC1=O` (stereo not given): the “ratio activity, negative = inhibition” value is 0.652% [at 81.1 µM] (inactive).

On to `CC(C)=C[C@@H]1[C@@H](C(=O)OCc2coc(Cc3ccccc3)c2)C1(C)C`, for which the “ratio activity, negative = inhibition” value is 1.97% (inactive).

Consider `COP(N)(=O)SC` (stereo not given), for which the Potency result is “inactive”.

Test system in another experiment: not listed separately
Put plainly: qHTS assay to identify small molecule antagonists of the peroxisome proliferator-activated receptor gamma (PPARg) signaling pathway - cell viability counter screen (AID 743194). Also: nearly all actives have a fitted effect of over 55% in size. The conditions noted are these: PPARg-bla HEK293H viability, CellTiter-Glo luminescence, 17 h; series mostly up to 62.6 µM; activity change, negative = cytotoxicity: at the top concentration. In outline:
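Viability was measured as CellTiter-Glo luminescence in GeneBLAzer PPARg UAS-bla HEK293H cells. These cells had been exposed 17 h at 37 C to compounds together with rosiglitazone at 50 nM final, with the beta-lactamase readout taken in the same wells.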
In the case of `COC(=O)c1ccccc1N`, the compound was called inactive.

Consider `CC1C=[C-]C=C1.[C-]#[O+].[C-]#[O+].[C-]#[O+].[Mn]`, for which the outcome was inactive.

Regarding `Clc1ccc(Cl)cc1`, the outcome was inactive.

As to `Cc1ccc(N)cc1N`, the “activity change, negative = cytotoxicity” value was 22.8% (inactive).

`CCCN(CCC)c1c([N+](=O)[O-])cc(C(F)(F)F)cc1[N+](=O)[O-]`: the call was inactive.

For `C#CCN(C)[C@H](C)Cc1ccccc1`, the outcome was inactive.

For `CCC(C)(CC)c1cc(NC(=O)c2c(OC)cccc2OC)on1`, the outcome was inactive.

In the case of `O=C(NC(=O)c1c(F)cccc1F)Nc1cc(Cl)c(OC(F)(F)C(F)C(F)(F)F)cc1Cl` (stereo not given), the outcome was inactive.

Take `NCC(O)c1ccc(O)cc1` (stereo not given): the call was inactive.

Turning to `Clc1ccccc1Cl`, the call was inactive.

As to `Oc1ccccc1Cl`, the “activity change, negative = cytotoxicity” value was -1.11% (inactive).

With `ClCc1cccnc1`, the result was inactive.

Consider `O=NN1CCCC1`, for which the compound was classed as inactive.

Take `CCNc1nc(NC(C)C)nc(SC)n1`: the call was inactive.

For `CCCCCOC(=O)c1ccccc1C(=O)OCCCCC`, the call was inactive.

In the case of `O=c1n(Cl)c(=O)n(Cl)c(=O)n1Cl`, the call was inactive.

Consider `COc1ccc2c3c1O[C@H]1[C@@H](O)C=C[C@H]4[C@@H](C2)N(C)CC[C@@]341`, for which the compound was called inactive.

For `Cc1cc(-c2cc(C)c(N)c(C)c2)cc(C)c1N`, the compound was called inactive.

As to `O=[N+]([O-])c1ccc([As](=O)(O)O)cc1`, the compound was classed as inactive.

Turning to `CC(C)OC(=O)Nc1cccc(Cl)c1`, the outcome was inactive.

Turning to `CN(N=O)c1ccccc1`, the outcome was inactive.

On to `CC(Oc1ccc(Cl)cc1Cl)C(=O)O` (stereo not given), for which the result was inactive.

Regarding `CN(C)[C@@H]1C(=O)C(C(N)=O)=C(O)[C@@]2(O)C(=O)C3=C(O)c4c(O)cccc4[C@@](C)(O)[C@H]3C[C@@H]12`, the compound was classed as inactive.

Regarding `Nc1ccc(Br)cc1`, the result was inactive.

On to `CN(C)CCO`, for which the call was inactive.

Regarding `ClCCBr`, the compound was called inactive.

As for `CCC[N+](=O)[O-]`, the result was inactive.
